The whole screen tested about 310,000 compounds, of which about 14,000 (4.5%) showed an effect of 50% or more. Effects have a minus sign here. The sample holds strong results, similar compounds and a random draw of the others, so the mix is not that of the screen.
biological target: human ether-à-go-go-related gene (hERG) potassium channel (human, UniProt Q12809); test: primary screen, population patch clamp on CHO cells stably expressing hERG; higher = less effect of the substance
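Also: peak tail current of the secondary pulse compared with the same well before compound.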

Sequence of human ether-à-go-go-related gene (hERG) potassium channel (Q12809 whole entry, looked up): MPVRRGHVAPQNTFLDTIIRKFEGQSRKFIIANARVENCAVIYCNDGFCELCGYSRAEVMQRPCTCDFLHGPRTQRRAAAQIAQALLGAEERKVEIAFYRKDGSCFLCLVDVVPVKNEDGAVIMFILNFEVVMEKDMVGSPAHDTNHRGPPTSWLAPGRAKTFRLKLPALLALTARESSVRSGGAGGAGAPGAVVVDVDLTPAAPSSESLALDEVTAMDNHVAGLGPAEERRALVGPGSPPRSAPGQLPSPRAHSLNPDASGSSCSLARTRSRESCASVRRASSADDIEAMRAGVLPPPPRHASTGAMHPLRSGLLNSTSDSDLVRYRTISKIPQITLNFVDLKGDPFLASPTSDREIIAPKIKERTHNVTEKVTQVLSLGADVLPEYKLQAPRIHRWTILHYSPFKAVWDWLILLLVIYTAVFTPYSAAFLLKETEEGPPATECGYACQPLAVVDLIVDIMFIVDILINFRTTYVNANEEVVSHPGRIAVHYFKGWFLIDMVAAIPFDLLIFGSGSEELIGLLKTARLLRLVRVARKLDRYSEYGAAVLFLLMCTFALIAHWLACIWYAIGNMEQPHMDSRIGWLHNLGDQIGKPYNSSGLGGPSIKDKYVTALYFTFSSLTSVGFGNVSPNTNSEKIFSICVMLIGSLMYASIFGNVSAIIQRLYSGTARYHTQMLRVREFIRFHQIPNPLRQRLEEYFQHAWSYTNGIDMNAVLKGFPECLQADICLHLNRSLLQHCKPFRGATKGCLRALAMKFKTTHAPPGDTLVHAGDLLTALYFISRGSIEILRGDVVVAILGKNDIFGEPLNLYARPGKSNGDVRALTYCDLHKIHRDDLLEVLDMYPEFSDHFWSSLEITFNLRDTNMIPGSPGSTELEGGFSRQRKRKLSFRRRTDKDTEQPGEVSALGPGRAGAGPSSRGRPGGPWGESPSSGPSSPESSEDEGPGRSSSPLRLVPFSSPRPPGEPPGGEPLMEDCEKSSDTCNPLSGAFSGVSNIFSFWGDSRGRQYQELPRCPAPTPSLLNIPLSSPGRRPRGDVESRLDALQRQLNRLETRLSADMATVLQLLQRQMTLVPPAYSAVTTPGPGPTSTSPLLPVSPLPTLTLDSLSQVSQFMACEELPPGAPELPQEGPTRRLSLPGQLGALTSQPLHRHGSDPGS

Compound	hERG current change (%, negative = inhibition) at 10uM [%]
CSc1sc(C(=O)N2CCCCC2)c(-c2cccs2)c1C#N	-27.7
CCOC(=O)c1ccc(NC(=O)COc2ccc(CNC3CCCCC3)cc2OC)cc1	-26
CC(OC(=O)c1nsc(Cl)c1Cl)C(=O)NCCc1ccccc1 (stereo not drawn)	-65.4
O=C(NCCc1ccccc1)c1ccc(CS(=O)(=O)c2ccc(Br)cc2)o1	10.2
O=C1N/C(=N/S(=O)(=O)c2ccccc2)S/C1=C/c1cccnc1	1.74
Cc1ccc(C(=O)CCNc2cccc(Br)c2)o1	4.71
Cc1cccc(NC(=S)N(CCCN2CCOCC2)Cc2ccccn2)c1	-22.3
O=C(COC(=O)CCc1ccc(S(=O)(=O)N2CCOCC2)cc1)Nc1cccc(Cl)c1	-30.3
c1ccc(-n2cc(CN3CCC(N4CCOCC4)CC3)c(-c3ccc4c(c3)OCO4)n2)cc1	-50.8
COC(=O)C1CCN(C(=O)COC(=O)c2oc3ccc(OC)cc3c2C)CC1	-17.3
Cc1cc(C(=O)N/N=C2\CCCC(C)C2)n[nH]1 (stereo not drawn)	11
O=C(c1ccco1)N1N=C(c2cccs2)CC1c1ccc(F)cc1 (stereo not drawn)	-29
COCCNc1nnc(SC(C)C(=O)Nc2c(C)n(C)n(-c3ccccc3)c2=O)s1 (stereo not drawn)	11.8
COc1ccc(CCNC(=O)C(=O)NCC2CCCN2S(=O)(=O)c2cccs2)cc1 (stereo not drawn)	-32.9
O=C(CCC(=O)N1CCN(c2ccc(F)cc2)CC1)c1ccccc1	-12.7
CCN(CC)CCSc1nnc2c3cc(C)ccc3n(Cc3ccccc3)c2n1	-79.1
CC(=O)NC(Cc1ccc(F)c(F)c1)C(=O)NC1CCN(c2c(Cc3ccccc3)c(C)nc3ncnn23)CC1 (stereo not drawn)	-58.7
CN(C)/C=N/c1ncc(C(=O)c2ccccc2)s1	1.48
CCc1c(C)nc(N)nc1N1N=C1SC(C(C)=O)C(C)=O	27.8
CC(=O)c1cccc(OCc2cc(C(=O)N(C)C(C)c3ccccn3)no2)c1 (stereo not drawn)	-4.32
CCOC(=O)c1cnc2ccccc2c1Nc1cccc(C(=O)O)c1.Cl	15.3
O=[N+]([O-])c1cc(CN2CCCCCC2)ccc1O	9.47
COc1ccc(Cl)cc1N(CC(=O)NCC(C)C)S(=O)(=O)c1ccc(C)c([N+](=O)[O-])c1	8.34

Compound	hERG current change (%, negative = inhibition) at 10uM [%]
COc1ccc(C(NC(=O)CNC(C)=O)C(=O)Nc2ccc(C(C)C)cc2)cc1 (stereo not drawn)	-5.76
O=C(O)c1cccc(N2C(=O)c3cccc(Oc4ccc(Cl)cc4)c3C2=O)c1	16.2
CC(=O)NS(=O)(=O)c1ccc(NC(=S)NC(=O)c2ccco2)cc1	2.54
C[C@H]1CN=C(N(C)C)N1CCCCc1ccccc1	-25.5
CC(C)(C)c1csc(CS(=O)(=O)c2ccccn2)n1	-6.8
Cc1ccc(-n2nc3c(=O)n(CC(=O)NCc4cccs4)nc(C)c3c2C)cc1	-20.1
CCC(=O)N1N=C(c2ccc(NS(=O)(=O)CC)cc2)CC1c1ccc(C)cc1 (stereo not drawn)	-14.1
O=[N+]([O-])c1ccc2c(c1)C(c1ccccc1)=NCCN2	-69.1
CN(Cc1cccs1)C(=O)c1ccc(S(=O)(=O)NCc2ccco2)cc1	-54.2
Cc1ccc(S(=O)(=O)N2CCN(C(=O)c3c(-c4ccccc4)noc3C)CC2)cc1	-4.97
CCC(C)OC(=O)C[N+](C)(C)CCOC1CC2CCC1(C)C2(C)C.[Cl-] (stereo not drawn)	-17.3
O=C1OCCN/C1=C\C(=O)c1ccc(Cl)cc1	14.5
Cc1ccc(C[n+]2c(-c3ccc(C)cc3)cc(-c3ccc(C)cc3)cc2-c2ccc(C)cc2)cc1.[O-][Cl+3]([O-])([O-])[O-]	-75.6
Oc1c(/C=C/C=C/C=Nc2ccccc2)sc(=S)n1Cc1ccccc1	-5.14
C[C@H]1C=C(C(=O)NCc2ccccc2)O[C@@H](OCc2ccc(CO)cc2)C1	-10.5
O=C(NCCN1CCN(c2ccccc2F)CC1)c1cccn2c(=O)c3ccccc3nc12	-71.5
CSCCC(NS(=O)(=O)c1ccc(C)cc1)C(=O)N1CCN(C(C)=O)CC1 (stereo not drawn)	3.56
COc1ccc(-c2nn(-c3ccccc3)cc2/C=C2/SC(=S)N(CCCC(=O)O)C2=O)c(C)c1	26
O=C(c1ccc(Oc2ccc([N+](=O)[O-])cc2Cl)cc1)N1CCCC1	-32.2
CC1=C(C(=O)OCCBr)C(c2cccc3ccccc23)NC(=O)N1 (stereo not drawn)	17.5
NS(=O)(=O)c1ccc(CNC(=O)CSc2ccccc2)cc1	14.5
Cc1ccccc1-c1nc(CN2CCCC(C(=O)NCc3cccnc3)C2)c(C)o1 (stereo not drawn)	-64

Reference: publication PMC4336329 (PLoS ONE, 2015)
